Experimental data: PubChem BioAssay (NCI)
Where “and” joins values, the source holds several entries; their conditions need not be identical. Equal entries are not always repeated. The panel holds about 79,000 compounds, 15% with a hit somewhere; the sample as a whole holds those more often. Cut-off read from the data, not from the text of the source: active = growth inhibition above about 70%; inactive = the rest.

Experiments:
[1] = NCI Yeast Anticancer Drug Screen. Data for the rad50 strain (AID 155);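 note: 0% = growth of vehicle-only cultures of the same strain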; settings: S. cerevisiae rad50 strain growth inhibition, active compounds read high; at 50.0 µM unless noted
In short: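 Vehicle-treated cultures provide the reference for the growth inhibition reported for compound-exposed, repair-deficient yeast.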

[2] = NCI Yeast Anticancer Drug Screen. Data for the mec2-1 strain (AID 157); settings: S. cerevisiae mec2-1 strain, active compounds read high; at 50.0 µM unless noted
In short: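 Each compound was tested on mec2-1 yeast, a strain altered in DNA damage repair or cell cycle control. Growth inhibition is reported relative to vehicle.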

[3] = NCI Yeast Anticancer Drug Screen. Data for the sgs1 mgt1 strain (AID 161);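 note: 0% = growth of cultures given vehicle only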; settings: S. cerevisiae sgs1 mgt1 strain, active compounds read high; at 50.0 µM unless noted
In short: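 Inhibition of yeast growth, normalised to vehicle-treated controls, is reported for a strain bearing genetic alterations in DNA damage repair.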

[4] = NCI Yeast Anticancer Drug Screen. Data for the cln2 rad14 strain (AID 165);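 note: 0% = growth equal to vehicle treated cultures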; settings: S. cerevisiae cln2 rad14 strain, active compounds read high; at 50.0 µM unless noted
In short: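 Test compounds were added to cln2 rad14 yeast cultures; inhibition of growth was then determined by comparison with vehicle treatment.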

[5] = NCI Yeast Anticancer Drug Screen. Data for the bub3 strain (AID 167); settings: S. cerevisiae bub3 mutant strain, active compounds read high; at 50.0 µM unless noted
In short: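 Mutant yeast screening strain plus compound; vehicle-treated cultures serve as the 0% inhibition reference.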

[6] = NCI Yeast Anticancer Drug Screen. Data for the mlh1 rad18 strain (AID 175); settings: S. cerevisiae mlh1 rad18 strain growth inhibition, active compounds read high; at 50.0 µM unless noted
In short: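 Inhibition values reflect reduced growth of mutant yeast versus vehicle-treated controls following compound exposure; the mutations affect DNA damage repair.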

Measured: growth inhibition

c1c[nH]c(CN2CCOCC2)n1
inactive: [1] -32% | [2] -28.9% | [3] -43.4% | [4] 2.5% | [5] -38.9% | [6] -5.15%

CC(=O)OC(OC(C)=O)c1ccccc1
inactive: [1] 24.2% | [2] 12.2% | [3] -3.4% | [4] 16% | [5] 5% | [6] 11.7%

CC(=O)c1oc2cc([N+](=O)[O-])c3ccccc3c2c1C
inactive: [1] 14.7% | [2] -8.55% | [3] 26.3% | [4] 11.6% | [5] -5.35% | [6] 40.1%

CC(=O)c1cccc(NC(=O)CCCCCCCCC(=O)Nc2cccc(C(C)=O)c2)c1
inactive: [1] -5.7% | [2] -0.7% | [3] -1.55% | [4] -49.5% | [5] -1.2% | [6] 2.95%

NC(CCn1cnc2c(=O)[nH]cnc21)C(=O)O (stereo not given)
inactive: [1] 4.1% | [2] 10.3% | [3] 6.7% | [4] -31.6% | [5] -12.8% | [6] -11.7%

COc1ccc(C(c2cc3c(cc2O)OCO3)N2CCN(C(c3ccc(OC)c(OC)c3)c3cc4c(cc3O)OCO4)CC2)cc1OC (stereo not given)
inactive: [1] -3% | [2] 1.05% | [3] 1.6% | [4] 17.4% | [5] 2.2% | [6] -17.1%

O=C1NC(N2CCOCC2)=N/C1=C\c1cccs1
inactive: [1] -8.45% | [2] 5.05% | [3] 13.2% | [4] 32.3% | [5] 1.05% | [6] -34%

CC(=O)CC(=O)ON(C)C(=O)Cc1ccccc1
inactive: [1] 29.6% | [2] 15.2% | [3] -2.75% | [4] -4.4% | [5] -6.1% | [6] -8.35%

CSc1ccc(Nc2cc(=O)[nH]c(=O)[nH]2)cc1
inactive: [1] 14.6% | [2] 8.75% | [3] 18.1% | [4] 2.3% | [5] 3.7% | [6] -10.9%

CN(Cc1ccc(Cl)cc1)N=Nc1ccc(C(=O)O)cc1
inactive: [1] -5.5% | [2] 4.4% | [3] 24.7% | [4] 25.8% | [5] 16.6% | [6] 24.6%

C[N+]1(C)CCc2cc(O)c(O)cc2C1Cc1ccc(O)c(O)c1 (stereo not given)
inactive: [1] -4.35% | [2] 24.6% | [3] -29.6% | [4] 23.4% | [5] -36.8% | [6] 10.1%

COc1c(OC(C)=O)ccc(/C=C2\N=C(C)OC2=O)c1[N+](=O)[O-]
inactive: [1] -8.3% | [2] -4.75% | [3] 5.25% | [4] 16.5% | [5] 11.1% | [6] 9.2%

CC1(c2ccccc2)CC/C(=C/c2ccccc2)C1=O (stereo not given)
inactive: [1] -5.4% | [2] 10.1% | [3] 25.9% | [4] -43.5% | [5] 33.3% | [6] 18.3%

O=c1c2ccccc2n2c(=S)[nH]nc2n1-c1ccccc1
inactive: [1] -2.7% | [2] 3.55% | [3] -12.2% | [4] 6.95% | [5] 0.05% | [6] -10.8%

O=C(O)Cc1cc2c(cc1I)OCO2
inactive: [1] -1.2% | [2] 22.9% | [3] 2.15% | [4] -18.9% | [5] -11.2% | [6] -0.55%

Clc1ccccc1C1SCc2nc3ccccc3n21 (stereo not given)
inactive: [1] 10.8% | [2] -7.85% | [3] 53.2% | [4] 18.9% | [5] 26.4% | [6] 22.6%

CC(N)C(=O)NO (stereo not given)
inactive: [1] -20.4% | [2] -24.6% | [3] -16.2% | [4] -40.6% | [5] 4.85% | [6] -36%

O=C(CO)C(O)C(O)C(O)C(O)CO (stereo not given)
inactive: [1] 19.2% and -6.1% | [2] 4.7% and 1.6% | [3] 20.3% and 3.4% | [4] -1.1% and -1.05% | [5] 32.5% and -3.2% | [6] 20.9% and 5.8%

N#CCN(CC#N)C1CC=CCC1N(CC#N)CC#N (stereo not given)
inactive: [1] -26.2% | [2] 1% | [3] -30.2% | [4] -20.8% | [5] -21% | [6] -38.1%

CCOC(C)=Nc1cc(OC)cc2c1NC(=O)CCS2
inactive: [1] -28.9% | [2] -20.1% | [3] -36.6% | [4] -50% | [5] 5.6% | [6] -40.2%

Cc1ccc(S(=O)(=O)/N=S(/Cc2ccccc2)c2c(C)cccc2C)cc1 (stereo not given)
inactive: [1] 20.9% | [2] 2.65% | [3] 20.6% | [4] 17.6% | [5] -0.75% | [6] 3.3%

Cc1ccc([N+](=O)[O-])cc1N
inactive: [1] 31% | [2] 25.4% | [3] 4.15% | [4] 23.2% | [5] 17.1% | [6] 14.7%

N#C/C(=C\c1cccc2ccccc12)c1ccc(Cl)cc1
inactive: [1] -11.8% | [2] -12.9% | [3] -6.65% | [4] -13.7% | [5] -2.6% | [6] -1.85%

CN(C)C(CCC(=O)NC(C)(C)C)CC(=O)NC(C)(C)C (stereo not given)
inactive: [1] 0.2% | [2] 5% | [3] 11.7% | [4] -2.35% | [5] 6.95% | [6] -8.65%

CCOC(=O)C1(C#N)C(C#N)(C#N)C1(CC)CC (stereo not given)
inactive: [1] -11.2% | [2] 19.6% | [3] -1.55% | [4] 10.3% | [5] -6.4% | [6] -20.8%

CN(C)C(C#CCO)c1ccccc1 (stereo not given)
inactive: [1] -30.5% | [2] -13.2% | [3] 1.45% | [4] -3.55% | [5] -9.7% | [6] 4.8%

CCO[C@@H]1OC(=O)[C@H]2C(c3ccccc3)=NO[C@@H]12
inactive: [1] -13.2% | [2] -22.4% | [3] -9.7% | [4] 7.55% | [5] 13.7% | [6] -4.15%

CC(C)(O)CCO
inactive: [1] -38.4% | [2] -40.4% | [3] -17.4% | [4] -10.7% | [5] -25.9% | [6] -33.1%

O=[N+]([O-])c1ccc(NN=C2CCCCC2)c([N+](=O)[O-])c1
inactive: [1] 9.1% | [2] -18.2% | [3] 1.8% | [4] -39.6% | [5] 2.7% | [6] 30.6%

CCC[C@@H]1C(=O)N=C(N)N1C(=O)OCc1ccccc1
inactive: [1] 18.6% | [2] 8.4% | [3] 7.75% | [4] 1.8% | [5] -5.8% | [6] 2.5%

CC(O)CNC(=O)C(C)(C)O (stereo not given)
inactive: [1] 36% | [2] 13.6% | [3] 20.7% | [4] 9.65% | [5] 21.8% | [6] 18.9%

CCC1CSC(NS(=O)(=O)c2ccc(N)cc2)=N1 (stereo not given)
inactive: [1] -18.4% | [2] -3.5% | [3] -0.7% | [4] -39% | [5] 2.15% | [6] 1.3%

CCCCCCCCOC(=O)Nc1ccc(S(=O)(=O)NC2CCCCC2)cc1
inactive: [1] 7.05% | [2] -2.9% | [3] 14.1% | [4] 37.8% | [5] 10.8% | [6] 20.6%

COc1ccc(NS(=O)(=O)c2ccc(NC(CNC(C)S(=O)(=O)O)S(=O)(=O)O)cc2)cc1 (stereo not given)
inactive: [1] 18.1% | [2] 5.75% | [3] 29.3% | [4] 52.5% | [5] -0.85% | [6] 36.5%

CCOC(=O)Cn1cncc1C
inactive: [1] -33.6% | [2] -6.6% | [3] -13.5% | [4] -73.6% | [5] -3.4% | [6] -7.1%

Cc1ccc(O)c(C=NCCN=Cc2cc(C)ccc2O)c1.[Cu+2]
inactive: [1] 1.9% | [2] 5.25% | [3] 6.15% | [4] 8.45% | [5] -20.6% | [6] 13.3%

Cn1nc2ccc3nccc(N4CCN(CCO)CC4)c3c2n1
inactive: [1] -25.6% | [2] -6.9% | [3] -21.6% | [4] -17.1% | [5] -8.45% | [6] -15%

COC1=Nc2ccccc2N2CCN=C12
inactive: [1] 4.55% | [2] -23.6% | [3] -8.7% | [4] -1.35% | [5] -8.75% | [6] -12.8%

Nc1c(C(=O)O)ccc(O)c1O
inactive: [1] 28.9% | [2] 20.5% | [3] 32.2% | [4] 7.95% | [5] 0.95% | [6] 9.8%

Cc1cc(C2=NCC(C)(C)S2)ccc1O
inactive: [1] 15.2% | [2] 7.8% | [3] 8.9% | [4] 10.2% | [5] 25% | [6] 29.5%
